Assay [1] is described as follows: qHTS RealTime-Glo MT Cell Viability Assay in HEK293 cells - 16 hour (AID 1224872). Also: nearly all actives have a fitted effect of over 50% in size. Also: potency is read from the fitted curve at half-maximal effect. In short, it runs like this:
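Nonlytic real-time viability readout: viable cells convert prosubstrate to NanoLuc substrate, giving luminescence proportional to live cell number. HEK293, 600 cells/well, compound added after 5 h, continuous culture at 37 C.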
On the technique in general: In qHTS, concentration-response curves come from the screen itself.

A short description of assay [2]: qHTS RealTime-Glo MT Cell Viability Assay in HepG2 cells - 8 hour (AID 1224873). Also: nearly all actives have a fitted effect of over 55% in size. In short, it runs like this: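 HepG2 cells (600/well) mixed with RealTime-Glo MT reagent, settled 5 h at 37 C/5% CO2 before compound addition. Nonlytic NanoLuc luminescence from viable-cell prosubstrate reduction read repeatedly during 40 h treatment at 37 C.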
A short description of assay [3]: qHTS RealTime-Glo MT Cell Viability Assay in HEK293 cells - 40 hour (AID 1224874). Also: nearly all actives have a fitted effect of over 50% in size. Also: potency is read from the fitted curve at half-maximal effect. The conditions noted are these: RealTime-Glo luminescence; max response: stronger effect = lower value. In outline:
(§1)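 Kinetic, non-lysing viability readout. Seed HEK293 (600/well) with reagent, incubate 5 h at 37 C/5% CO2, pin 23 nL compound in DMSO, incubate at 37 C, read luminescence at 0, 8, 16, 24, 32, 40 h.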

A short description of assay [4]: A CellTox Green Cytotoxicity Assay to monitor cytotoxicity in HEK293 cells - 24 hour (AID 1224875). Also: series mostly up to about 77 µM; nearly all actives have a fitted effect of over 45% in size. In outline:
(§2)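 Real-time, in one plate: 600 HEK293 cells/well with dead-cell DNA dye, pinned compound after 5 h, 37 C incubation over 40 h; viable cells give no appreciable fluorescence.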

Assay [5] in a line: A CellTox Green Cytotoxicity Assay to monitor cytotoxicity in HepG2 cells - 16 hour (AID 1224876). Also: nearly all actives have a fitted effect of over 45% in size. Also: potency is read from the fitted curve at half-maximal effect. In short, it runs like this: (§3)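 Cytotoxicity was tracked as dead-cell DNA fluorescence in HepG2 cells treated with test compounds at 37 C; each time-point value comes from one kinetic series spanning 0, 8, 16, 24, 32 and 40 h.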
Assay [6] is described as follows: qHTS RealTime-Glo MT Cell Viability Assay in HepG2 cells - 32 hour (AID 1224877). Also: nearly all actives have a fitted effect of over 55% in size. Also: potency is read from the fitted curve at half-maximal effect. In short, it runs like this: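 Luminescence read-out: viable HepG2 cells reduce a prosubstrate to a NanoLuc substrate, giving a signal proportional to live cell number. Reads taken at 0, 8, 16, 24, 32 and 40 h of compound exposure at 37 C.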
Assay [7] is described as follows: A CellTox Green Cytotoxicity Assay to monitor cytotoxicity in HepG2 cells - 24 hour (AID 1224878). Also: nearly all actives have a fitted effect of over 45% in size. Also: potency is read from the fitted curve at half-maximal effect. In outline: as §3
A short description of assay [8]: qHTS RealTime-Glo MT Cell Viability Assay in HEK293 cells - 0 hour (AID 1224880). Also: top concentration of the series differs between compounds; nearly all actives have a fitted effect of over 45% in size. In outline:
as §1

Assay [9] is described as follows: A CellTox Green Cytotoxicity Assay to monitor cytotoxicity in HepG2 cells - 40 hour (AID 1224879). Also: nearly all actives have a fitted effect of over 40% in size. Also: potency is read from the fitted curve at half-maximal effect. In outline: as §3
Assay [10] can be described thus: A CellTox Green Cytotoxicity Assay to monitor cytotoxicity in HEK293 cells - 40 hour (AID 1224871). Also: nearly all actives have a fitted effect of over 45% in size. Also: potency is read from the fitted curve at half-maximal effect. In outline: as §2

Each structure is given as a SMILES string. “And” between values parts separate entries of the source, which are not always exact repeats. Equal values may be shown once. Inconclusive results are not listed. A number with no mark means an inactive call. The source made the active and inactive calls. Calls follow the shape of the dose curve; as a rule, active = well fitted curve in the direction sought with a large enough effect in the repeat runs; inconclusive = weak or mixed curves; inactive = no such curve, though single readings can be large; an effect the other way counts as inactive or inconclusive.
% is scaled to controls: 0 for no effect and ±100 for the full control effect.

For `O=C(CCC1CCN(Cc2ccccc2)CC1)c1ccc2c(c1)NCCCC2`, the Potency in assay [1] and in assay [3] was 9.52 µM (active) throughout. The Potency result in [2], in [4], in [5], in [6], in assay [7] and in assay [8] was “inactive” throughout.

Consider `Oc1ccc(Nc2ccccc2)cc1`, for which the Potency in assay [1] and in assay [3] was 19.5 µM (active) each time. In addition, the Potency entry in assay [5], in assay [6], in assay [7] and in assay [9] was “inactive” each time.

As to `CC(=O)Oc1ccc2c(c1)CC[C@@H]1[C@@H]2CC[C@]2(C)[C@@H](O)CC[C@@H]12`, the Potency in [3] was 16.9 µM (active). Also, the Potency entry in [4], in assay [5] and in assay [6] was “inactive” throughout.

As to `CCC(Cc1ccccc1)(C(=O)c1ccc(N2CCOCC2)cc1)N(C)C` (stereo not given), the Potency result in [2], in assay [4], in assay [5], in [6], in assay [7] and in [8] was “inactive” in each case.

Take `Nc1nccs1`: the Potency result in [1], in [2], in [5], in assay [6], in [7] and in assay [9] was “inactive” each time. Further, in [8], the Potency entry was “inactive”. In assay [3], the max response is -15.6%.

`NC(=O)N(O)[C@@H]1COc2cc(OCc3ccccc3)ccc21`: the Potency result in assay [10], in [4], in assay [5] and in [6] was “inactive” in each case.

For `Cc1ccc(Nc2nccc(N(C)c3ccc4c(C)n(C)nc4c3)n2)cc1S(N)(=O)=O`, the results for the Potency in assay [1] and in [3] were 1.9 µM (active) and 1.34 µM (active), respectively. The Potency result in [2], in [4], in [5], in assay [6], in [9] and in [8] was “inactive” each time.

Consider `O=C(N/N=C/c1ccc([N+](=O)[O-])o1)c1ccc(O)cc1`, for which, in assay [5], the Potency entry is “inactive”.

With `COc1cc2ncnc(Nc3ccc(F)c(Cl)c3)c2cc1OCCCN1CCOCC1`, the Potency in [3] was 10.7 µM (active); in assay [5] it was 23.9 µM (active); in assay [6], 23.9 µM (active); in assay [7], 23.9 µM (active); in assay [9] it was 23.9 µM (active).

Take `CCCCC(=O)O[C@]1(C(=O)CO)[C@@H](C)C[C@H]2[C@@H]3CCC4=CC(=O)C=C[C@]4(C)[C@@]3(F)[C@@H](O)C[C@@]21C`: the Potency in assay [10] is 54.9 µM (active). For the same compound, the Potency entry in assay [4], in assay [5], in assay [6], in assay [7] and in [9] was “inactive” each time.

`C/C=C/C=C/CCCCCCCO`: the Potency result in [1], in [2], in assay [4], in assay [5], in [6] and in [7] was “inactive” in each case. Also, the Potency result in assay [8] was “inactive”. Besides, the max response in assay [3] is -18.5%.

With `COCc1c(C(C)C)nc(C(C)C)c(/C=C/[C@@H](O)C[C@@H](O)CC(=O)O)c1-c1ccc(F)cc1`, the Potency result in assay [10], in assay [4] and in assay [5] was “inactive” in each case. Further, the Potency in assay [9] is 379 nM (active) and 4.84 µM (active).

In the case of `NC(=O)Cn1c(=O)cc(CCN2CCN(c3nccc4sccc34)CC2)c2ccc(F)cc21`, the Potency result in assay [10], in assay [4], in assay [5], in [7] and in assay [9] was “inactive” in each case. The Potency in [3] is 43.6 µM (active).

For `NC(=O)N(O)[C@@H]1C=C[C@H](Oc2cccc(Oc3ccc(F)cc3)c2)C1`, the figures for the Potency in [10], in [3] and in [7] were 43.6 µM (active), 19.5 µM (active) and 38.9 µM (active), respectively. Further, in [6], the Potency entry is “inactive”.

Regarding `CCc1nn(CCCN2CCN(c3cccc(Cl)c3)CC2)c(=O)n1CCOc1ccccc1`, the Potency in assay [1] and in [3] was 8.49 µM (active) in each case. Besides, the Potency entry in assay [4], in assay [5] and in assay [7] was “inactive” each time.

`CN1CCN(CCCN2c3ccccc3Sc3ccc(S(=O)(=O)N(C)C)cc32)CC1`: in assay [2], the Potency entry was “inactive”. Also, the figures for the Potency in assay [5] and in [9] were 23.9 µM (active) and 26.8 µM (active), respectively.

Turning to `COc1cc2c(N3CCN(C(=O)Nc4ccc(OC(C)C)cc4)CC3)ncnc2cc1OCCCN1CCCCC1`, the figures for the Potency in [3] and in assay [9] were 9.52 µM (active) and 26.8 µM (active), respectively. The Potency entry in assay [4], in assay [5], in assay [6] and in assay [8] was “inactive” throughout.

For `CCCCN(CCCC)C(=S)SSC(=S)N(CCCC)CCCC`, the Potency in assay [1] was 48.5 µM (active); in assay [3] it was 38.5 µM (active). Besides, the Potency entry in assay [4], in [5], in assay [6], in [9] and in [8] was “inactive” throughout.

For `CCCc1c(OCCCOc2ccc(OCC(=O)O)cc2)ccc(C(C)=O)c1O`, the Potency entry in [10], in assay [4], in [5], in assay [6], in assay [7] and in assay [8] was “inactive” throughout. Further, in assay [3], the max response is -7.6%.

`CCCCCCCCCCCC[N+](C)(C)CC(=O)[O-]`: the Potency entry in assay [1], in assay [2], in assay [6] and in assay [8] was “inactive” each time. In [3], the max response was -3.41%.

On to `CCCCCCCCCCCC[N+](C)(C)CCCS(=O)(=O)[O-]`, for which the Potency entry in assay [1], in [2], in assay [5], in assay [6], in [7] and in assay [9] was “inactive” in each case. The Potency result in [8] was “inactive”. The max response in assay [3] is -0.977%.

For `Cc1cc(S(=O)(=O)O)ccc1N=Nc1c(O)ccc2ccccc12`, the Potency entry in [10], in assay [4], in assay [5], in [6], in [7] and in assay [8] was “inactive” each time. Besides, the max response in [3] was -12.7%.

With `O=C(N[C@@H](c1ccccc1)[C@@H]1CCCCN1)c1cccc(C(F)(F)F)c1Cl`, the Potency result in [2] was “inactive”. Besides, the Potency was 24.5 µM (active) in assay [3], 43.6 µM (active) in assay [6] and 34.7 µM (active) in assay [9].

Take `Fc1ccccc1[C@@H](F)COC1CCC(Nc2ncnc3[nH]ncc23)CC1` (stereo not given in full): the Potency result in [2], in assay [4], in assay [5], in assay [6], in assay [7] and in assay [9] was “inactive” in each case. In addition, in [8], the Potency result was “inactive”. The Potency in [3] was 24.5 µM (active).

As for `Nc1nc(Cl)nc2c1ncn2[C@@H]1O[C@H](CO)[C@@H](O)[C@@H]1F`, the Potency result in assay [10], in assay [4], in assay [5], in assay [6], in [7] and in [8] was “inactive” throughout. Moreover, the Potency in [3] was 4.25 µM (active).

The values are drawn from PubChem BioAssay (Tox21).
